# WNV NS2B-NS3 inh: blocks West Nile virus NS2B-NS3 protease activity; P06935; WNV NS2B-NS3 protease, fluorogenic substrate Ex360/Em465; active compounds read low; z-score (test concentration not listed); actives 0.18% (n = 65,000); AID 577; in the data active = z-score below about -3
# Autofluor 339: intrinsic fluorescence of library compounds, ex339/em460 – biochemical, MLSMR library, data from DPM-DC assay, artefact control, profiling panel. compound autofluorescence, ex339/em460 nm, NADH buffer; active compounds read high; 1 = no-compound wells, NADH background. fluorescence fold increase at 10 µM. actives 5.5% (n = 65,000). AID 709;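 active = at 10 µM, mean starting fluorescence two-fold or more over control wells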;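 also: signal is the first read of a kinetic run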
# M1 agonist: agonists of M1 muscarinic receptor; actives 3% (n = 64,000); CHO-M1 cells, Fluo-4 calcium fluorescence, agonist mode; active compounds read high; B-score at 10 µM;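 active = fluorescence rise, raw or as B-score row- and column-corrected plate score, outside the 99.7% band of its plate's samples, either direction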
# A340 absorber: absorbance at 340 nm; compound absorbance at 340 nm, fold over control; fold change at 10 µM; 65,000 tested, under 10 active; AID 708;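 active = at 10 µM dose, initial 340 nm absorbance at least 2 fold that of control wells; inactive = change under 2 fold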;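 also: initial absorbance extrapolated from kinetic A340 decline of NADH oxidation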
# M1 antagonist: M1 muscarinic receptor (rat) antagonism; P08482; CHO-M1 cells, Fluo-4 calcium, ACh EC80 antagonist mode; active compounds read low; B-score at 10 µM; actives 3.4% (n = 64,000); AID 628;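 active = calcium fluorescence response, raw or row-and-column corrected B-score, differing from the plate sample mean either way at a set confidence level, mostly lower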
# Target sequence (P08482 whole entry, looked up): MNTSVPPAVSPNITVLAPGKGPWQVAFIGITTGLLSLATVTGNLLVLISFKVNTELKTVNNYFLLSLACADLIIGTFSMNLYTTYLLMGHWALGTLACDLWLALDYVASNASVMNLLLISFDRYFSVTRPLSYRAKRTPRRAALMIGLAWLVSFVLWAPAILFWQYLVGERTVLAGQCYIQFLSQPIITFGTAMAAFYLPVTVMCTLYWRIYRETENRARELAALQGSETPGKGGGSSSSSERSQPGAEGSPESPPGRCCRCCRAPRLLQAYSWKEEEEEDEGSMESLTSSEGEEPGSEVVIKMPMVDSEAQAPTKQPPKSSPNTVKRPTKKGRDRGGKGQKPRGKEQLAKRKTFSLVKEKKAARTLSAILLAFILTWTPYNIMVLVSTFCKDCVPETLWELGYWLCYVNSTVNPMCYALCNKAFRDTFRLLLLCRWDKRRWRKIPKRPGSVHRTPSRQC
# BAP1 inh: human BAP1 deubiquitinase inhibition; AID 436; recombinant BAP1, Ub-AMC hydrolysis fluorescence kinetic; active compounds read low; actives 0.48% (n = 72,000); calls only at 20 µM;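 active = activity remaining at or below 50% of control, provided the compound also passes the data quality filters; inactive = the rest, including low values that fail the filters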;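 also: 100% = DMSO wells rate and 0% = substrate alone blank rate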
# M1 antag confirm: confirmation of rat M1 muscarinic receptor antagonists; shares compounds with M1 antagonist; CHO-M1 cells, Fluo-4 calcium, ACh EC80 antagonism; active compounds read low; calcium response (max-min fluorescence) at 10 µM; actives 43% (n = 1,700);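 active = calcium response below the same-plate mean of wells given acetylcholine alone at its 80%-effect dose, minus 3 SD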;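 also: raw fluorescence intensity difference in arbitrary instrument units and not normalized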
# mGluR4 antag: selectivity test for M1 antagonists: human mGluR4 receptor. shares compounds with M1 antagonist. CHO-mGluR4 calcium flux, Fluo-4 fluorescence, glutamate EC80; active compounds read low. fluorescence response (max-min) at 10 µM. actives 0.9% (n = 1,700). AID 678;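 active = fluorescence response below the plate's average for near-maximal glutamate wells, less 3 SD of those wells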;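 also: raw unnormalized fluorescence span taken in the window right after glutamate addition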
# * = called active by the depositor; i = inactive; · = not tested or not shown. A selection: hits, their analogues and other compounds. The true share with any hit is near 9.7%.
SMILES,WNV NS2B-NS3 inh,Autofluor 339,M1 agonist,A340 absorber,M1 antagonist,BAP1 inh,M1 antag confirm,mGluR4 antag
O=C(CCCn1c(=S)[nH]c2cc3c(cc2c1=O)OCO3)N1CCN(c2ccccc2F)CC1,0.98,0.92,-0.13,1,0.075,i,·,·
c1ccc(Cn2nnc3c(N4CCc5ccccc5C4)ncnc32)cc1,0.66,1.1,-0.69,0.97,0.38,i,·,·
CCN(CC)S(=O)(=O)c1ccc(Cl)c(C(=O)NC2CCCC2)c1,-0.47,1.1,-0.35,1,0.0035,i,·,·
O=C1CC(c2ccc(Cl)c(Cl)c2)CC(O)=C1C=NCCN1CCNCC1 (stereo not given),1,1.1,0.21,1.1,-13*,i,173*,238
N#Cc1nc(COc2ccc(F)cc2)oc1N1CCCC1,0.34,1.1,0.16,0.98,-0.0011,i,·,·
COc1ccc(CN2CCN(Cc3ccco3)CC2)cc1Br,·,·,·,·,·,i,·,·
O=S(=O)(c1ccc(Cl)cc1)N1CCC(N2CCCCCC2)CC1,0.39,1.1,0.52,1,-4.6*,i,545,259
CCOC(=O)c1ccccc1NC(=O)c1ccc(OC)c(OC)c1,·,·,·,·,·,i,·,·
Cc1sc2ncnc(SCC(=O)N3CCCC3=O)c2c1C,-1.1,1.1,-1.4,1,-4.3*,i,651,262
O=C(NC1CCCCC1)C1CCN(C(=O)NCc2ccccc2)CC1,-1.1,1.1,-0.21,0.98,-1.4*,i,671,215
Cc1noc(C)c1COC(=O)c1ccc(S(=O)(=O)NCc2ccco2)cc1,-0.31,1.1,-0.15,1,-2.6*,i,371*,194
CCCCn1c(=O)[nH]c2ccccc21,0.29,1.1,-2.2,1.1,-2.4*,i,674,225
Cn1c(CCN2CCCCC2)nc2cc(NC(=O)NC3CCCCC3)ccc21,-1.3,1.1,-0.33,0.97,-4.7*,i,263*,228
O=C(c1nn2c(c1Br)NC(c1ccco1)CC2C(F)(F)F)N1CCN(Cc2ccccc2)CC1 (stereo not given),·,·,·,·,·,i,·,·
CCOC(=O)CN(C(=O)CSc1nnc(-c2ccncc2)n1CCCN(C)C)c1ccccc1,0.1,1,0.28,0.99,-1.4*,i,611,249
COc1ccc2[nH]c3c(c2c1)CN(C)CC3,1.4,1.1,0.76,1,-1.9*,i,448,193
O=C(Nc1ccc(-c2nc3ncccc3o2)cc1)c1ccc(-c2ccc(F)cc2)o1,·,·,·,·,·,i,·,·
Cc1ccc(-n2c(C)cc(C(=O)CSc3nnnn3C)c2C)cc1,-0.72,1,-0.19,1,-1.8*,i,574,222
O=C1CC(N2CCN(Cc3ccc4c(c3)OCO4)CC2)C(=O)N1CCc1ccccc1 (stereo not given),-0.84,1.1,-2.5,0.96,-1.2*,i,482,220
CCCCCc1ccc(C(=O)CCN(C)C)cc1,·,·,·,·,·,i,·,·
CCSc1ccc(NC(=O)CC2c3ccccc3Oc3ccccc32)cc1,·,·,·,·,·,i,·,·
CC1CCCCN1CCNC(=O)c1cc2c(-c3ccccc3F)nn(C)c2s1 (stereo not given),0.04,2.1*,-0.1,1.1,-5.5*,i,374*,207
COc1cccc(-n2ccnc2SCC(=O)NCc2ccccc2)c1,1,1.1,0.093,1,-2.7*,i,528,191
CC(C)(C)C(=O)OCC1OC(n2cnc(C(N)=O)n2)C(O)C1O (stereo not given),0.29,1,-0.64,1,-11*,i,578,202
COc1cc(C=Nc2c(C)n(C)n(-c3ccccc3)c2=O)ccc1OC(C)=O,·,·,·,·,·,i,·,·
SMILES,WNV NS2B-NS3 inh,Autofluor 339,M1 agonist,A340 absorber,M1 antagonist,BAP1 inh,M1 antag confirm,mGluR4 antag
COc1ccc(OC)c(S(=O)(=O)N2CCN(C34CC5CC(CC(C5)C3)C4)CC2)c1,-0.41,1.1,-0.39,1,-4.6*,i,477*,230
CN1CCC(N(C)CC(=O)Nc2cccc(Oc3ccccc3)c2)CC1,0.18,1.1,0.28,1,-2.8*,i,454*,236
CCN1C(=O)c2cccc3c(NC(=O)c4ccc(S(=O)(=O)N(C)c5ccccc5)cc4)ccc1c23,·,·,·,·,·,i,·,·
Cc1nn(C(=O)c2ccc(Br)cc2)c(C)c1Sc1ccccc1[N+](=O)[O-],·,·,·,·,·,i,·,·
CCCNC(=O)c1cc(-c2ccco2)on1,0.37,1.1,-0.033,1,-0.45,i,·,·
O=C(CSc1nnc(-c2ccco2)n1Cc1ccccc1)c1ccccc1,-1,1.1,0.049,1,-2*,i,515,226
CSc1nc(NCc2ccco2)c2c3c(sc2n1)CN(C)CC3,0.51,1.8,1.7,1.1,-2.8*,·,711,250
CCN1C=C(Cc2cccs2)C2=C(C1)C(c1cccs1)C(C#N)=C(N)O2 (stereo not given),0.11,1.3,2.8,1.1,-3.8*,i,514,170*
O=C(NCc1ccco1)c1cnc2n(c1=O)CCS2,0.39,1,0.92,1,1.5,i,·,·
COc1ccc(-c2csc(N(CC3CCCO3)C(=O)c3cccs3)n2)cc1 (stereo not given),-0.3,1.1,-0.36,1,0.29,i,·,·
CN(CCC#N)C(=O)COC(=O)c1ccc(Cl)c(S(N)(=O)=O)c1,-0.02,0.98,0.32,0.99,-12*,i,642,226
Cc1ccc(N2CCN(CCc3nc4cc(NS(C)(=O)=O)ccc4n3C)CC2)cc1,1.2,1,1.7,0.98,-3.7*,i,503*,234
CN(C)c1ccc(C2C3C(=O)N(c4ccc(C(=O)O)cc4)C(=O)C3ON2c2ccccc2)cc1 (stereo not given),0.61,1.1,-0.44,1,-2.5*,i,15*,215
Cn1nc(-c2ccc(Cl)cc2)c2cc(C(=O)N3CCOCC3)sc21,0.72,1.3,0.6,1.1,0.24,i,·,·
COc1ccc2oc(=O)c(C(=O)N3CCN(C45CC6CC(CC(C6)C4)C5)CC3)cc2c1,0.6,3.7*,-0.01,1,-3*,i,390,209
COCCNc1nc(SCC(=O)N2CCN(c3ccccc3OC)CC2)nc2ccccc12,0.36,1.1,6.2,1,-3.4*,i,503*,222
Cc1ccc(-c2nc(Nc3ccccc3C)sc2C)cc1,·,·,·,·,·,i,·,·
CC(C)(C)c1ccc(S(=O)(=O)N2CCN(c3ccc([N+](=O)[O-])cc3)CC2)cc1,·,·,·,·,·,i,·,·
O=S1(=O)N=C(N2CCc3ccccc3C2)c2ccccc21,1,1.1,0.52,1,-2.1*,i,600*,191
